Results as given in PubChem BioAssay AID2156 (Johns Hopkins Ion Channel Center, 2009).
The whole screen tested about 310,000 compounds, of which about 3,400 (1.1%) were called active. The full list was thinned out, with actives kept by preference. Values without a mark were called inactive.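 How the source made its calls: active means fluorescence ratio B-score at most minus 3 library SDs, with starting brightness B-score within 2 library SDs (cut at about -5.5 in these data); inactive means the rest, inconclusive results apart.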

Target: Potassium voltage-gated channel subfamily KQT member 2 (Rattus norvegicus) (UniProt O88943)
Sequence (O88943 whole entry, looked up): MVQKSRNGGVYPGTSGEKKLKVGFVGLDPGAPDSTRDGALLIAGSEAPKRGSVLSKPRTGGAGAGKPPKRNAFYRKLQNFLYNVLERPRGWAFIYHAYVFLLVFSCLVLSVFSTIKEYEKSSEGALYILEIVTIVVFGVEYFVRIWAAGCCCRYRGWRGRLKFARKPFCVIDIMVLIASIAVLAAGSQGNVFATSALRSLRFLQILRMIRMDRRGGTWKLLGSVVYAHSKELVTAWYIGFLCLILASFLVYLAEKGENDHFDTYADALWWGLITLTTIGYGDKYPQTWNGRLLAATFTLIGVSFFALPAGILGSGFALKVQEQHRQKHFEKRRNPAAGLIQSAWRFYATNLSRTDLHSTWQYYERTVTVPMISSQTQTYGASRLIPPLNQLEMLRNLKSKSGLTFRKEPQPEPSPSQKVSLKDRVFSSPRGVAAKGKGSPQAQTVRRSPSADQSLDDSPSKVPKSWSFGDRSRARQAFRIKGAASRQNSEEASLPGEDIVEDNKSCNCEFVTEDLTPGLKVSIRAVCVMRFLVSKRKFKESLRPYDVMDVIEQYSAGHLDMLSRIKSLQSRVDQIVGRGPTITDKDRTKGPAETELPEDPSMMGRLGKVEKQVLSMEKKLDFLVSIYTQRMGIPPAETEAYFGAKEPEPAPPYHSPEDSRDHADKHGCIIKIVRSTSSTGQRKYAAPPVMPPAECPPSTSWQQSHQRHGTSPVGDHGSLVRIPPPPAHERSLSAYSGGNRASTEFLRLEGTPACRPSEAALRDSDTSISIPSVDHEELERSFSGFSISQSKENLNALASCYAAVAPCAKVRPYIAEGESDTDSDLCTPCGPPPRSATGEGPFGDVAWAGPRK
Assay: rat KCNQ2 potassium channel inhibitors, primary screen, cell-based, CHO-K1, FluxOR thallium flux, B-score (AID 2156)
Details: 20 min, at 10 µM; active compounds read low

SMILES	B-score
COc1ccccc1OC(=O)c1ccc(C)c(S(=O)(=O)N2CCOCC2)c1	inactive
COc1ccc(C2N3CC(C)(C)CN23)cc1 (stereo not given)	inactive
CCCCCn1c(=O)c(C(=O)NCc2ccccc2)c(O)c2ccccc21	-3.71
Cc1nc2ccccn2c1P(=S)(N1CCCCC1)N1CCCCC1	-5.55 (active)
Cc1ccc(Cn2c(C)c3cnn(CC(=O)N4CCC5(CC4)OCCO5)c(=O)c3c2C)cc1	inactive
C=CC12CN(C)[C@@H]3C4CO[C@H](C[C@H]41)[C@]1(C(=O)Nc4ccccc41)[C@@H]32 (stereo not given in full)	inactive
CN(C)CC1Oc2ccccc2OC1(O)c1ccccc1 (stereo not given)	-8.59 (active)
Cc1nn(-c2ccccc2)c(C)c1NC(=O)COC(=O)Cc1ccccc1	inactive
O=C1CC(=O)N(Cc2ccccc2)C(=O)N1CCCCCCN1C(=O)CC(=O)N(Cc2ccccc2)C1=O	inactive
CC[C@H]1CC2CN3CCc4c([nH]c5ccccc45)C(C(=O)OC)(C2)C13 (stereo not given in full)	-0.03
O=C(O)C1CSC(c2cccnc2)N1 (stereo not given)	-1.95
CC(c1ccccc1)(c1ccccc1)c1ccncc1	-6.57 (active)
C/C(=N/O)c1ccc2ccc3ccccc3c2c1	-0.17
COc1ccc(CN2CCN(c3ccccc3F)CC2)c(OC)c1	-0.09
O=C(c1ccccc1[N+](=O)[O-])N1CCC2(CC1)OCCO2	inactive
CCCCCCCCCCCCn1ccc(=N)cc1	-3.45
CC(C)(C)c1ccc(CN2C(=O)CN=C(c3ccccc3)c3ccccc32)cc1	-6.95 (active)
O=C(c1cc2nc(-c3ccccc3)cc(-c3ccccc3)n2n1)N1CCC2(CC1)OCCO2	-2.41
CCOC(=O)c1c(-c2ccccc2)oc2ccc(OC(=O)N(C)C)cc12	-4.87
COc1ccccc1C1=NCc2nnc(CSC)n2-c2ccc(Cl)cc21	inactive
COc1ccc2c(c1)[C@]13CCCCC1C(C2)N(C)CC3 (stereo not given in full)	inactive
O=c1[nH]c(O)c(C=Nc2cc(F)cc(F)c2)c(=O)[nH]1	inactive
O=C(CCN1CCCCC1)NCC(=O)Nc1ccc(Br)cc1C(=O)c1ccccc1	-0.1
O=C(NC(c1ccc(Cl)cc1)P(=O)(Oc1ccccc1)Oc1ccccc1)OCc1ccccc1 (stereo not given)	-9.52 (active)
COc1ccccc1CN1CCN(C(=O)Cc2ccccc2)CC1	-0.38
